# Measured values taken from ChEMBL document CHEMBL3988442, “University of Dundee, Small-Polar-MMV Screening Library” (2021).
# Out of some 48,000 compounds screened, about 13,000 (27%) showed an effect of 50% or more. Some of the results follow.
# System: Wolbachia pipientis
# Assay: Anti-Wolbachia Cell-Based Screen
# Assay type: functional
# Set-up: scale not given: in the data most compounds retested in dose-response had high values
# Conditions: 5 µM
row,SMILES,Percent Effect
1,Cc1noc(-c2ccc(N3CCC[C@H]3CO)nc2)n1,4.962%
2,CC(C)c1cnc(CN(C)C2CCN(CCc3ccccn3)C2)o1 (stereo unspecified),-3.925%
3,N#Cc1c(Cl)nsc1NCc1ccc(N2CCCC(C(N)=O)C2)cc1 (stereo unspecified),6.894%
4,COC(=O)c1ccc2c(-c3ccnc(NCCO)n3)c[nH]c2c1,85.03%
5,Cc1nc(CN(C)C2CCN(CC(=O)NC3CCOCC3)C2)no1 (stereo unspecified),-6.239%
6,Cc1nc(C2CCNCC2)cc(N2CCCC(C(=O)NCCCO)C2)n1 (stereo unspecified),12.53%
7,CN(C)CCN(C)c1ccc(-c2nc(COc3ccccc3)no2)cn1,-2.014%
8,Cc1cccc(C2CCCN(C(=O)CN3CCCC3=O)C2)c1 (stereo unspecified),-1.59%
9,CN(C)C(=O)c1cc(-c2ccc(S(C)(=O)=O)cc2)c2cnn(C)c2n1,108.3%
10,OCCCN1CCc2onc(C(c3ccccc3)c3ccccc3)c2C1,6.435%
11,CN1CCN(Cc2cccnc2)C(=O)C12CCN(C1CCOC1)CC2.O=C(O)C(F)(F)F.O=C(O)C(F)(F)F.O=C(O)C(F)(F)F (stereo unspecified),20.83%
12,c1cc(CN2CCOC[C@H]2c2nc(-c3ccncc3)c[nH]2)ccn1,-7.2%
13,O=C(O)C(F)(F)F.O=S(=O)(C1CC1)N1C[C@@H]2CN(Cc3ccoc3)CCO[C@@H]2C1,10.49%
14,CCOCCCNC(=O)Nc1ccc(F)c(C(N)=O)c1,144.9%
15,Cc1cnn(C2CN(Cc3nc(C(C)(C)C)no3)C2)c1,-1.752%
16,CCc1nn2c(=N)c(C#N)n[nH]c2c1-c1ccc(OC)cc1,103%
17,Cc1nn(C)c(N2CCOCC2)c1CNC1CCN(C(C)(C)C)CC1,-15.17%
18,Cn1cnc2c1CCN(CC(O)c1ccc(S(C)(=O)=O)cc1)C2 (stereo unspecified),1.592%
19,CCOCCN1CCN(CC2(O)CCCCC2)CC1,-2.649%
20,c1nc(N2CCN(Cc3nnnn3C3CC3)CC2)c2sccc2n1,-5.403%
21,Cc1ccc(-c2nnc(CN3CCCC(O)(CO)CC3)o2)n1C (stereo unspecified),-4.067%
22,O=C(O)C(F)(F)F.O=C(O)C(F)(F)F.O=C1CC[C@H]2[C@H](CCN2c2ncc(F)cn2)N1c1cccnc1,-9.717%

row,SMILES,Percent Effect
1,Cc1nnc(N2CCC(CCn3ccnc3C)CC2)o1,2.305%
2,NC(=O)CC1CCN(C(=O)c2cnc(-c3ccccc3F)s2)CC1,1.886%
3,CS(=O)(=O)N1CCC(CNc2cc(Cl)ccc2C#N)CC1,125.4%
4,CNc1ccc(CC2CCCN(C(=O)c3c(C)noc3C)C2)nn1 (stereo unspecified),118%
5,Cc1cccc(C)c1OCC(=O)Nc1cccn(C)c1=O,-11.46%
6,CS(=O)(=O)N1CC[C@H]2O[C@H](C(=O)NCCc3ccccn3)CC[C@H]21.O=C(O)C(F)(F)F,2.249%
7,O=C(N1CCCC1)N1CCCC(c2nccn2Cc2ccncc2)C1 (stereo unspecified),19.93%
8,COCCN1Cc2ccccc2C2(CCN(S(C)(=O)=O)CC2)C1,109.9%
9,COCCCNC(=O)COc1ccccc1C(F)(F)F,10.69%
10,COc1ccccc1C1(O)CCCN(C(=O)c2csc(C(C)=O)c2)C1 (stereo unspecified),80.49%
11,CC1(C)Cc2nc(C(C)(C)C)ncc2C(NC(=O)CN)C1 (stereo unspecified),108.4%
12,O=C(NCC1(N2CCOCC2)CCSC1)Nc1ccc(F)cc1 (stereo unspecified),-9.419%
13,CNC(=O)C1CN(c2ccnc(C)n2)CCN1Cc1ccccc1 (stereo unspecified),49.78%
14,O=C(c1cn(-c2ccc(F)cc2)nn1)N1CCCC(n2cccn2)C1 (stereo unspecified),123%
15,COc1ccccc1[S+]([O-])CC(=O)NCc1cc(F)cc(F)c1 (stereo unspecified),-8.178%
16,Fc1cccc(-c2nc(CN3CCOC(Cn4cccn4)C3)co2)c1 (stereo unspecified),1.83%
17,CNCC(=O)N1CCCC1c1n[nH]cc1-c1ccccc1F.Cl (stereo unspecified),165.9%
18,CCN(CC)CCNC(=O)c1ccc(Cl)c(NS(C)(=O)=O)c1,-1.52%
19,CCOc1cc(CNCCCn2ccnc2)cc(Cl)c1OC,-2.323%
20,CCc1nc(C2CCCN2C(=O)CCc2nc(C(C)(C)C)no2)no1 (stereo unspecified),121.6%
21,Cc1c(NCc2ccccc2C#N)cccc1-n1cnnn1,4.013%
22,COCCOc1ncccc1C(=O)N1CCCC(n2ccnc2C)C1 (stereo unspecified),113.9%

row,SMILES,Percent Effect
1,Cc1ccc(OCC(C)NS(=O)(=O)Cc2ccon2)cc1 (stereo unspecified),103.4%
2,CNC(=O)[C@@H]1CC[C@@H]2[C@@H](CCN2C(=O)N(C)C)O1,-10.15%
3,CC(C)Cc1nc(NC(=O)c2cccnc2)n[nH]1,118.7%
4,CS(=O)(=O)c1ccc(OCCNCc2cccc(F)c2)cc1,-4.841%
5,O=C(NCc1ccccn1)Nc1cc(C(F)(F)F)c[nH]c1=O,4.379%
6,N#Cc1cccc(C(=O)N2CCC(Nc3cccnn3)CC2)c1,94.09%
7,Cn1ccc(C(=O)N(CC(F)F)c2cccc(Cl)c2)cc1=O,-3.04%
8,CC(=O)Nc1ccc2c(c1)CN(C(=O)c1ccco1)CC2,113.8%
9,Cc1cccc(C(C)(C)NC(=O)CS(=O)(=O)CC(C)C)c1,15.34%
10,CN1CC(=O)N(c2cccc(F)c2)CC12CCN(Cc1ccco1)C2 (stereo unspecified),-8.082%
11,COc1cc(C(C)=O)ccc1SCC(=O)Nc1ccccn1,-8.38%
12,COc1cccc(-c2cccc(CN3C[C@@H]4CC[C@H](C3)N(C)C4=O)c2)c1,5.514%
13,COCC(=O)NCC(Cc1cccc(F)c1)n1cccc1 (stereo unspecified),5.07%
14,COCCN(Cc1ccccc1)Cc1csc(-c2ncccn2)n1,9.824%
15,CC(C)(C)c1nc(CN2CCC3(CCCO3)CCC2=O)no1 (stereo unspecified),-4.31%
16,Cc1nn(C)c2c(NCc3cccnc3)nc(C3CC3)nc12,-0.9652%
17,CC1(C)CN(CC(F)(F)F)CCN1CC(=O)N1CCCCC1,-2.434%
18,Cc1ccc(CN(C)C(=O)NCC(C)(C)S(C)(=O)=O)s1,-13.6%
19,Cn1ccnc1COc1ccc(NC(=O)CCC2CCCO2)cc1 (stereo unspecified),7.737%
20,CCNc1ccnc(N2CCCC(CCOC)(C(=O)O)C2)n1 (stereo unspecified),-0.7265%
21,Cn1ncc2c(N[C@H]3CCCC[C@@H]3O)nc(C(C)(C)C)nc21,2.356%
22,Cc1cccc(CC(=O)Nc2cccnc2N2CCC(CO)CC2)c1,-12.05%

row,SMILES,Percent Effect
1,Cc1cccc(C(=O)N2CCO[C@H]3[C@H](OCCN(C)C)CC[C@@H]32)n1,97.76%
2,Cc1ccc(F)cc1S(=O)(=O)N1C[C@@H](C)[C@@](C)(O)C1,-12.21%
3,O=C(c1ccn(-c2cccc(F)c2)n1)N1CCCC(n2cccn2)C1 (stereo unspecified),0.279%
4,N#Cc1ccc(CN2CCc3sccc3C2)c(F)c1,2.911%
5,COCCN(Cc1cccc(C#N)c1)Cc1nnsc1Cl,9.531%
6,CCc1ccc(C2COCCN2C(=O)Nc2cccc(C(C)=O)c2)o1 (stereo unspecified),-4.107%
7,O=C([C@H]1C[C@H]2OCC[C@H]2N(C(=O)c2ccnnc2)C1)N1CCCCO1,-6.312%
8,c1ccc(Cn2cccn2)c(CNCC2CNc3ccnn3C2)c1 (stereo unspecified),2.44%
9,Cc1cc(C)n(Cc2cccc(C(=O)N(CCC#N)CCC#N)c2)n1,-7.761%
10,Cc1nc2c(c(N3C[C@@H](C)[C@@](C)(O)C3)n1)CCC2,13.84%
11,CCS(=O)(=O)NCCCNC1CSCCc2ccccc21 (stereo unspecified),1.268%
12,CC(NC(=O)C1CCN(C(C)C)CC1)c1nncn1C1CCCC1 (stereo unspecified),-21.33%
13,CO[C@@H]1CCN(C(=O)Cc2cccc(F)c2)[C@H]1Cc1cccnc1.O=C(O)C(F)(F)F,114.6%
14,Cc1cc(C(=O)N2CCCN(Cc3cnn(C(C)C)c3)CC2)no1,2.122%
15,Cc1ccc(CN2CC(C(=O)Nc3ccccc3)C3(CCOCC3)C2)s1.O=C(O)C(F)(F)F (stereo unspecified),-15.56%
16,Clc1ccccc1-c1cc(CNc2ncnc3c2CCNCC3)no1,100.4%
17,Cc1ncccc1Oc1nccnc1C1CCN(S(C)(=O)=O)CC1,120.9%
18,O=C(NCCN1CCCCCC1=O)NCc1ccc(Cl)s1,-3.851%
19,O=C(NCc1ccc(Cl)s1)c1cc(CN2CCCC(O)C2)on1 (stereo unspecified),3.439%
20,Cc1cc(C)n(CC2CCCN2C(=O)c2ccc(NC3CC3)nc2)n1 (stereo unspecified),104.7%
21,CN(C)CC1(O)CCCN(C(=O)Cn2ccc3ccccc32)CC1 (stereo unspecified),-35.57%
22,Cc1cccc(CN2CCc3ncnc(C)c3CC2)n1.O=C(O)C(F)(F)F,-2.689%

row,SMILES,Percent Effect
1,CCOCC1CN(Cc2ccco2)Cc2nccn2C1.O=C(O)C(F)(F)F (stereo unspecified),99.94%
2,O=C1O[C@@H]2CN(Cc3cccc(F)c3)C[C@@H]2N1CCCN1CCOCC1,11.87%
3,CC[C@H]1CN(S(C)(=O)=O)CC[C@H]1CC(=O)NCCOC,0.9239%
4,O=C(c1scc2c1OCCO2)N1CCOC(CCc2ccccc2)C1 (stereo unspecified),-26.43%
5,CN(C)CC1CSCCCN1C(=O)c1ccc(=O)[nH]c1 (stereo unspecified),13.95%
6,CC(C)N1CC[C@H](c2nnc(Cc3c[nH]c4ccccc34)o2)C1,-6.101%
7,CN(CCO)Cc1nnc(C2CCN(CC(C)(C)C)CC2)n1C,3.482%
8,c1ccc2c(c1)COC1(CCCC1)N2,105.5%
9,CN1CCN(C(=O)CCCc2ccccn2)c2ccc(F)cc21,-53.44%
10,CNC(=O)N1Cc2cc(F)ccc2C2(CCN(C)CC2)C1.Cl,3.324%
11,Cc1cc(C)nc(N2CCC(c3nnc(CN(C)C)n3C3CC3)CC2)n1,-32.06%
12,COc1cccc(N2CCN(C(=O)C(OC)c3ccccc3)CC2=O)c1 (stereo unspecified),13.04%
13,OC1CCCN(Cc2c(-c3ccco3)[nH]c3ncccc23)C1 (stereo unspecified),-4.635%
14,COCCN1CCN(S(=O)(=O)c2ccccc2)Cc2cccnc21.O=C(O)C(F)(F)F,100.4%
15,CC(=O)N1C[C@H]2CCCN(Cc3ccc(C)o3)[C@H]2C1.O=C(O)C(F)(F)F,-21.55%
16,Cc1ccc(CNCc2ccc(N3CCC(CO)CC3)nc2)c(C)c1.Cl,6.349%
17,CCc1nccn1-c1cncc(C2CCCN2Cc2ccccc2)n1 (stereo unspecified),119.3%
18,CCN(Cc1cnn(C)c1)S(=O)(=O)N1CCCC1c1ccco1 (stereo unspecified),12.89%
